# The campaign covered roughly 13,000 compounds. About 3,200 (25%) showed an effect of 50% or more. This is one part of the list.
# Test system: P. falciparum stage V gametocytes
# Parameters: BacTiter-Glo ATP luminescence viability of purified stage V gametocytes in 384-well plates, per cent inhibition versus DMSO
# Conditions: 48 h, 5 µM; inhibitor
row,SMILES,% Inhibition
1,COc1ccc2nc(C)cc(NN=Cc3ccccc3[N+](=O)[O-])c2c1 [TCMDC-142087],48.43%
2,COc1cc(F)c2ncc(Cl)c([C@H](O)CN3CCC(NCc4ccc5c(n4)NC(=O)CO5)CC3)c2c1 [TCMDC-135487],8.334%
3,O=C(CC1CCCC1)Nc1ccc2c(c1)CCC2 [TCMDC-124327],8.334%
4,COc1cc(F)c2ncc(C#N)c(CCN3CCC(NCc4ccc5c(c4)OCCO5)CC3)c2c1 [TCMDC-135367],11.13%
5,CCc1cc2c(cc1OCCN(C)C)N(C(=O)Nc1ccc(-c3ccncc3)c(Cl)c1)CC2 [TCMDC-139214],8.963%
6,CC(C)c1ccc(C=CC(=O)NC2CCC(CN3CCC(c4c[nH]c5ccccc45)CC3)CC2)cc1 (stereo not shown) [TCMDC-139936],103.3%
7,Cc1ccc(-n2[nH]c(C)c(N=Nc3cccc(-c4cccc(NC(=O)OC(C)(C)C)c4)c3O)c2=O)cc1C [TCMDC-141045],81.95%
8,CC(CN1CCN(C)CC1)C(=O)Nc1ccc(-c2cccc(-c3nc4ccccc4[nH]3)c2)cc1 (stereo not shown) [TCMDC-137139],81.76%
9,Cc1noc(C)c1-c1cccc(CNCc2ccc(-c3cccc(-c4nc5cccc(C)c5[nH]4)c3)cc2)c1.O=C(O)C(F)(F)F [TCMDC-133052],-22.75%
10,CCCCCN1CCCC1CNS(=O)(=O)c1cccc(C(=O)Nc2cccc(C#N)c2)c1 (stereo not shown) [TCMDC-133690],-52.73%
11,Cc1ccc(C(=O)c2oc3ccc4c(C)cc(=O)oc4c3c2C)cc1 [TCMDC-125583],-7.355%
12,Cc1cccc2[nH]c(-c3cccc(-c4ccc(NC(=O)CS(C)(=O)=O)cc4)c3)nc12 [TCMDC-136851],-1.399%
13,O=C(Nc1cc(C(F)(F)F)cc(C(F)(F)F)c1)N1CCC(CN2CCC(c3c[nH]c4ccccc34)CC2)CC1 [TCMDC-140192],-4.081%
14,CS(=O)(=O)n1c(CN2CCN(c3ncc(C(F)(F)F)cc3Cl)CC2)nc2ccccc21 [TCMDC-134291],88.45%
15,CC(ON1C(N)=NC(N)=NC1(C)C)c1ccccc1 (stereo not shown) [TCMDC-131596],28.25%
16,Cc1[nH]c2ccc(C#N)cc2c(=O)c1Br [TCMDC-135219],27.39%
17,Nc1nc(N)c2c(n1)CCc1cc(Br)ccc1-2 [TCMDC-125525],4.608%
18,NCC1CCCN1Cc1ccc(-c2cccc(-c3nc4ccc(C(F)(F)F)cc4[nH]3)c2)cc1 (stereo not shown) [TCMDC-132990],70.04%
19,COc1cc(CCCON2C(N)=NC(N)=NC2(C)C)cc(OC)c1OC [TCMDC-131726],7.417%
20,COc1ccc(OC)c(Cc2c(C)nc3nc(N)nc(N)c3c2C)c1 [TCMDC-137651],-0.1524%
21,Cc1cc(NC(=O)c2cccs2)ccc1OC1CCN(Cc2ccc(F)cc2)C1 (stereo not drawn) [TCMDC-133754],20.26%
22,CC(C)c1ccc(-c2nc3ncc(Cl)cc3[nH]2)cc1 [TCMDC-125093],64.2%
23,Nc1nc(N)c2c(ccc3c2ccn3Cc2cccc3ccccc23)n1 [TCMDC-137996],88.02%
24,CC(C)CNC(=O)CN1C(=O)C(c2ccccc2)(c2ccccc2)N=C1N [TCMDC-137006],-9.905%

row,SMILES,% Inhibition
1,Cc1nc(-c2ccc(-c3ccc(C(=O)Nc4ccc(-n5ccnc5)c(N5CCN(C)CC5)c4)cc3)c(C)c2)no1 [TCMDC-131988],33.17%
2,Cc1cnc(N)c(/C=C/c2cncc(C(=O)NCCc3ccc(Cl)cc3Cl)c2)c1 [TCMDC-134509],-9.663%
3,COc1ccc(-c2ccc(NC(=O)c3cccc(C#N)c3)cc2)cc1CN(C)C [TCMDC-133333],10.09%
4,COc1c(C2CCN(CCCCNC(=O)c3ccc(-c4ccc(Cl)cc4)cn3)CC2)ccc2c1CCCC2 [TCMDC-134687],70.09%
5,COc1cccc(OC)c1OCCCON1C(N)=NC(N)=NC1(C)C [TCMDC-131731],5.866%
6,CCCCCn1c(Sc2ccc(C#N)c([N+](=O)[O-])c2)nnc1-c1ccc(OC)cc1 [TCMDC-135603],31.95%
7,Oc1ccc(CCNCCCCCCNCCc2ccc(-c3ccccc3)cc2)cc1O [TCMDC-131268],113.1%
8,O=[N+]([O-])c1cccc(-c2nc3cc(C4=NC5CCCCC5N4)ccc3[nH]2)c1 (stereo not shown) [TCMDC-137221],5.96%
9,COc1cccc(-c2cnc(N)c(-c3nc4cc(Cl)c(F)cc4[nH]3)c2)c1 [TCMDC-138792],26.62%
10,Cc1cc(C)c(-c2n[nH]c3c2C(c2cccc(Cl)c2)N(Cc2ccco2)C3=O)c(O)c1 (stereo not drawn) [TCMDC-125307],-65.67%
11,CS(=O)(=O)c1ccc2c(c1)CCN(CCC1CCC(NC(=O)C(=Cc3cccc(C#N)c3)c3ccc(-c4ccccc4)cc3)CC1)CC2 (stereo not drawn) [TCMDC-141427],78.58%
12,COc1ccc(Nc2cc(C)nc(NCc3ccc4c(c3)OCO4)n2)cc1 [TCMDC-136332],81.18%
13,N#Cc1ccc(N2CCN(Cc3ccc(-c4ccc(-c5nc6ccc(F)cc6[nH]5)s4)cc3)CC2)nc1 [TCMDC-133115],-21.41%
14,Fc1cccc(Nc2nc(NCc3ccc4ccsc4c3)nc(Nc3cccc(F)c3)n2)c1 [TCMDC-135140],55.41%
15,COc1ccccc1CNC(=O)C(=O)Nc1c(-c2ccccc2)[nH]c2ccccc12 [TCMDC-124999],-88.11%
16,O=C(Nc1cccnc1)c1cc(-c2cccnc2)nc2ccc(Cl)cc12 [TCMDC-124361],-11.56%
17,O=C(Cn1c(CCc2cccc(F)c2F)cc(=O)c2cccnc21)N(CCCn1ccnc1)Cc1ccc(-c2ccc(C(F)(F)F)cc2)cc1 [TCMDC-141469],1.607%
18,CC(C)(C)c1ccc(CN2CCC(NC(=O)c3ccc(-c4ccccc4F)s3)CC2)cc1 [TCMDC-134349],3.235%
19,COc1cc(CS(C)(=O)=O)ccc1Nc1nccc(-c2c(-c3cccc(NC(=O)c4c(F)cccc4F)c3)nn3ccccc23)n1 [TCMDC-135792],-6.854%
20,COc1ccc(C=C2SC(=O)NC2=Nc2ccccc2)c(OC)c1 [TCMDC-123697],23.55%
21,CN(C)c1cc(C(=O)N[C@@H](Cc2ccccc2)[C@H](O)CNC2CCCCC2)cc2[nH]ccc12 [TCMDC-136317],-94.17%
22,O=C(Nc1ccc(-c2ccccc2)cc1)Nc1cccc(Cn2nc(Cl)c(N3CCNCC3)cc2=O)c1 [TCMDC-141694],-35.56%
23,COc1cc(NCCCCCNc2cc(Cl)nc3ccccc23)nc2ccccc12 [TCMDC-139303],-22.5%
24,Cc1c(CC(=O)N(C)C2CCN(CCCCCNC(=O)/C=C/c3ccc(Cl)c(Cl)c3)CC2)sc2ccc(Cl)cc12 [TCMDC-139994],-4.891%

row,SMILES,% Inhibition
1,CCc1ccc(C2CCN(CCCCNC(=O)c3ccc(NC(=O)c4ccc(Cl)cc4)cc3)CC2)cc1 [TCMDC-138351],54.3%
2,CN(C)CCCNc1ccnc2cc(Cl)ccc12 [TCMDC-123919],17.18%
3,O=C(/C=C/c1ccc(Cl)c(Cl)c1)N1CCC(CN2CCC(c3c[nH]c4cc(C(F)(F)F)ccc34)CC2)CC1 [TCMDC-139860],22.64%
4,CCCCCCCN(Cc1ccc(OC(C)(C)C(=O)OCC)cc1)C(=O)Nc1ccccc1OCC [TCMDC-137534],46.34%
5,NC(=O)c1cccc(Nc2nccc(Nc3ccc(Oc4cccc5ccccc45)cc3)n2)c1 [TCMDC-138599],-18.47%
6,Cc1cccc2[nH]c(-c3cc(-c4cn[nH]c4)cnc3N)nc12 [TCMDC-133561],-9.324%
7,COc1ccc2nccc([C@@H](O)CN3CCC(NCC(=O)Nc4cc(F)cc(F)c4)CC3)c2n1 [TCMDC-140675],-19.08%
8,O=[N+]([O-])c1ccc(-c2ccc(C=NNc3nc(Nc4ccccc4)nc(Nc4ccccc4)n3)o2)cc1 [TCMDC-124230],-25.78%
9,CC1CC1C(=O)NC1CCN(CC2(c3ccccc3)CCCCC2)CC1 (stereo not shown) [TCMDC-124831],61.7%
10,COc1ccc(CN2CCN(CCOC(c3ccccc3)c3ccccc3)CC2)c(O)c1 [TCMDC-135693],26.17%
11,CCCNC(=O)C1Cc2c([nH]c3cc(Br)ccc23)C2(CCN(CCc3ccccc3)CC2)N1 (stereo not shown) [TCMDC-141260],-73.32%
12,CN(CCN)Cc1cccc(-c2cccc(-c3nc4ccc(C(F)(F)F)cc4[nH]3)c2)c1 [TCMDC-132818],68%
13,COc1cc2c(cc1OC)CN(CCc1ccc(NC(=O)c3cc4cc(Cl)ccc4[nH]3)cc1)CC2 [TCMDC-138249],-9.297%
14,CN(CCN(C)C(=O)NCc1ccccc1)C(=O)NCc1ccccc1 [TCMDC-138997],-5.894%
15,COc1cc2nc(N3CCC(CNC(=O)c4ccc(C(C)=O)cc4)CC3)nc(N)c2cc1OC.O=C(O)C(F)(F)F [TCMDC-138210],69.3%
16,CC(C)CC(C)NC(=O)C1Cc2c([nH]c3ccc(F)cc23)C2(CCN(Cc3ccccc3)CC2)N1 (stereo not drawn) [TCMDC-141304],-71.76%
17,O=C(N[C@@H](CC1CCCCC1)C(=O)NCCN1CCOCC1)c1ccc(O)c(-c2ccc(Cl)c(Cl)c2)c1 [TCMDC-140854],37.92%
18,Cc1nc(-c2ccc(-c3ccc(C(=O)Nc4ccc(C(C)C)c(OCCN(C)C)c4)cc3)c(C)c2)no1 [TCMDC-138990],-34.94%
19,O=C(NCC1CC1)C1CCN(C(c2ccc(Cl)cc2)c2ccc(Cl)cc2)CC1 [TCMDC-135522],-2.377%
20,CN(C)CCN(C)Cc1ccc(-c2ccc3c(Nc4ccc(Oc5ccccc5)cc4)ccnc3c2)o1 [TCMDC-138400],100.2%
21,O=C1C(=Cc2cc(Cc3ccccc3)ccc2O)SC(=S)N1Cc1ccccc1 [TCMDC-124107],17.72%
22,Cc1cc(N)cc2[nH]c(-c3ccc(N)cc3)nc12 [TCMDC-124391],-6.074%
